Compound activity deposited in PubChem by The Scripps Research Institute Molecular Screening Center.
Only some compounds are listed: those with a hit (about 2.4% of all), similar ones and a draw of the others.
M1 PAM: positive allosteric modulators of human M1 muscarinic receptor | P11229 | 360,000 tested, 0.088% active | CHO-K1 hM1, Fluo-8 calcium fluorescence, ACh EC20; 0% = ACh EC20, 100% = maximal ACh | activation, % at 3 µM; in the data active means activation above about 19%, passing the limit was not always enough
Target sequence (P11229 whole entry, looked up): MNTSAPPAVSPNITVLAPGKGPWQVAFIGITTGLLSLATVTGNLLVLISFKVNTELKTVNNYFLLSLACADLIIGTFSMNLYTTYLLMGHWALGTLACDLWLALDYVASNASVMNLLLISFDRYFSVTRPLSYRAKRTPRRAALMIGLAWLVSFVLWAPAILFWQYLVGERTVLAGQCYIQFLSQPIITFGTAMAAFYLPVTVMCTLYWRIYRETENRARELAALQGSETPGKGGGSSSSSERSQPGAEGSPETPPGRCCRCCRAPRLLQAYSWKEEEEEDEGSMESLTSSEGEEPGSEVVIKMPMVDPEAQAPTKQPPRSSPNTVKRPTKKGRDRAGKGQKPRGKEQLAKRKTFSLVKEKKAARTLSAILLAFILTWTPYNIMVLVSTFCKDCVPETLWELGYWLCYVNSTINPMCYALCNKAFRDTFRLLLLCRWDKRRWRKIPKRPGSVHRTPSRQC
CHO-K1 Ca antag: M1 antagonist counterscreen hit in parental CHO-K1 cells; ATP-induced calcium, Fluo-8 fluorescence; 360,000 tested, 0.6% active; AID 602250; inhibition, % at 3 µM;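 active means inhibition above a per-plate cutoff, the plate's mean sample inhibition plus 3 SD, cut at about 24% in these data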;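 further: 0% = DMSO plus EC80 ATP and 100% = DMSO alone without ATP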
M1 ag: human M1 muscarinic receptor agonism | P11229 | CHO-K1 hM1, Fluo-8 calcium fluorescence, agonist mode; 0% DMSO, 100% acetylcholine EC100 | activation, % at 3 µM | 360,000 tested, 0.33% active;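 active means activation above the run's mean compound activation plus 3 SD, cut at about 16% in these data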;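 further: peak over basal fluorescence ratio within a 140 s kinetic read after compound addition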
CHO-K1 Ca ag: nonselective activator or artifact in parental CHO-K1 cells | 360,000 tested, 0.48% active | Fluo-8 calcium fluorescence; scaled to maximal ATP response, vehicle zero | activation, % at 3 µM; in the data active means activation above about 15%;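 further: untransfected CHO-K1 host cells lacking M1 receptor as counterscreen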
M1 antag: human CHRM1 antagonism | P11229 | CHO-K1 hM1, Fluo-8 calcium fluorescence, ACh EC80 antagonist | inhibition, % at 3 µM | 360,000 tested, 1.3% active;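 active means percent inhibition above its own plate's cutoff, namely the mean of that plate's compound wells plus 3 SD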;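 further: peak over basal fluorescence ratio during 140 s after agonist addition; 0% = ACh EC80 plus DMSO and 100% = DMSO alone without agonist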
CHO-K1 Ca PAM: nonselective activator or artifact in parental CHO-K1 calcium assay; 360,000 tested, 0.02% active; AID 602247; activation, % at 3 µM; ATP EC20, Fluo-8 calcium fluorescence; 0% at ATP EC20, 100% at ATP max;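 active means activation above the run cutoff, the mean activation of all test compounds plus 3 SD, cut at about 40% in these data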;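 further: peak over basal fluorescence ratio in a 140 s read after ATP addition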
* marks the source's active call; other numbers are inactive results.

For Cc1cc(C)cc(NC(=O)CN2CCCN(S(=O)(=O)c3ccc(Br)s3)CC2)c1 the results were M1 PAM -6.5, CHO-K1 Ca antag -18.3, M1 ag -6.7, CHO-K1 Ca ag 0.8, M1 antag 8.4 and CHO-K1 Ca PAM 8.1.
`O=C(CCCC(=O)NNC(=O)Nc1ccccc1)NNC(=O)Nc1ccccc1` gave M1 PAM -8.1, CHO-K1 Ca antag 28.4*, M1 ag -2.4, CHO-K1 Ca ag -0.5, M1 antag 9.6 and CHO-K1 Ca PAM -17.5.
For Nc1ccc2nc3c(=O)n(CCc4ccccc4)c(=O)[nH]c3nc2c1 the results were M1 PAM -6.7, CHO-K1 Ca antag 16.2, M1 ag 53.5*, CHO-K1 Ca ag 52.7*, M1 antag 21.6 and CHO-K1 Ca PAM -3.6.
Screening O=C(NCc1ccc2c(c1)OCO2)c1ccc(CN2CCc3ccccc3C2)cc1 returned M1 PAM -20.1, CHO-K1 Ca antag -15.2, M1 ag -5.5, CHO-K1 Ca ag 0.6, M1 antag 32.2* and CHO-K1 Ca PAM 15.7.
NC(=O)c1ccsc1NC(=O)COC(=O)Cc1ccccc1[N+](=O)[O-] was read as M1 PAM -14.4, CHO-K1 Ca antag 31.3*, M1 ag 4.0, CHO-K1 Ca ag 9.1, M1 antag 10.4 and CHO-K1 Ca PAM -16.8.
Screening CC1(C(=O)Nc2cccc(C#N)c2)CCN1C(=O)Cc1ccc(-c2ccccc2)cc1 (stereo not drawn) returned M1 PAM -14.5, CHO-K1 Ca antag 27.7*, M1 ag 2.8, CHO-K1 Ca ag 10.9, M1 antag 42.3* and CHO-K1 Ca PAM -5.9.
`Cc1cc(NC(c2cccnc2)c2ccc3cccnc3c2O)no1` (stereo not drawn) gave M1 PAM -3.4, CHO-K1 Ca antag 0.2, M1 ag -5.5, CHO-K1 Ca ag 0.3, M1 antag 6.0 and CHO-K1 Ca PAM -2.7.
For CCOC(=O)C1CCCN(CC(O)COCc2ccccc2OC)C1 (stereo not drawn) the results were M1 PAM 11.7, CHO-K1 Ca antag -14.3, M1 ag -4.1, CHO-K1 Ca ag 0.5, M1 antag -17.2 and CHO-K1 Ca PAM 5.6.
Screening CCC(C(N)=O)N1C(=O)C2C3CCC(C3)C2C1=O (stereo not drawn) returned M1 PAM 12.0, CHO-K1 Ca antag -5.5, M1 ag 2.4, CHO-K1 Ca ag -0.3, M1 antag -18.6 and CHO-K1 Ca PAM -3.0.
Screening CN(CC(=O)Nc1ccc(Cl)c(Cl)c1)C(=O)/C=C/c1ccc(F)cc1 returned M1 PAM 5.9, CHO-K1 Ca antag 25.5*, M1 ag -2.3, CHO-K1 Ca ag -0.8, M1 antag 0.5 and CHO-K1 Ca PAM -9.4.
Screening Cc1ccc(S(=O)(=O)N2CCCOC2CNC(=O)C(=O)NCc2cccs2)cc1 (stereo not drawn) returned M1 PAM 10.1, CHO-K1 Ca antag -8.3, M1 ag -7.0, CHO-K1 Ca ag 1.6, M1 antag -10.2 and CHO-K1 Ca PAM 15.1.
COc1ccc(-c2ccc(C(=O)NCc3ccncc3)c3occc23)c(C)c1 was read as M1 PAM -17.0, CHO-K1 Ca antag 41.8*, M1 ag -0.8, CHO-K1 Ca ag 10.6, M1 antag 41.6* and CHO-K1 Ca PAM -12.7.
CCCN(CC(=O)Nc1ccccc1C)C(=O)c1ccc(N2CCCCC2)c([N+](=O)[O-])c1 was read as M1 PAM 0.2, CHO-K1 Ca antag 2.0, M1 ag -2.6, CHO-K1 Ca ag 0.2, M1 antag -5.1 and CHO-K1 Ca PAM 0.4.
Screening CCOC(=O)c1c(C)n(C)c2cc(-c3cccc(C(F)(F)F)c3)c(O)cc12 returned M1 PAM -7.2, CHO-K1 Ca antag 26.7*, M1 ag -2.6, CHO-K1 Ca ag -0.7, M1 antag 12.6 and CHO-K1 Ca PAM -14.2.
`Oc1ccc2ccccc2c1Br` gave M1 PAM -9.7, CHO-K1 Ca antag 24.4*, M1 ag -0.5, CHO-K1 Ca ag 0.5, M1 antag 0.6 and CHO-K1 Ca PAM -9.1.
For C=CCc1cc(Cl)ccc1OCCNCCCOC the results were M1 PAM -13.1, CHO-K1 Ca antag -10.1, M1 ag -8.4, CHO-K1 Ca ag 2.4, M1 antag 7.5 and CHO-K1 Ca PAM 5.4.
